27 molecules from PubChem BioAssay AID1347420 (Sanford-Burnham Center for Chemical Genomics, 2020) can be followed below.

Out of some 1,300 compounds screened, about 980 (75%) were called active. Not shown: some 4% with an inconclusive outcome. This is one part of the list.

Chain of Sulfhydryl oxidase 1 (Homo sapiens) (O00391 whole entry, looked up): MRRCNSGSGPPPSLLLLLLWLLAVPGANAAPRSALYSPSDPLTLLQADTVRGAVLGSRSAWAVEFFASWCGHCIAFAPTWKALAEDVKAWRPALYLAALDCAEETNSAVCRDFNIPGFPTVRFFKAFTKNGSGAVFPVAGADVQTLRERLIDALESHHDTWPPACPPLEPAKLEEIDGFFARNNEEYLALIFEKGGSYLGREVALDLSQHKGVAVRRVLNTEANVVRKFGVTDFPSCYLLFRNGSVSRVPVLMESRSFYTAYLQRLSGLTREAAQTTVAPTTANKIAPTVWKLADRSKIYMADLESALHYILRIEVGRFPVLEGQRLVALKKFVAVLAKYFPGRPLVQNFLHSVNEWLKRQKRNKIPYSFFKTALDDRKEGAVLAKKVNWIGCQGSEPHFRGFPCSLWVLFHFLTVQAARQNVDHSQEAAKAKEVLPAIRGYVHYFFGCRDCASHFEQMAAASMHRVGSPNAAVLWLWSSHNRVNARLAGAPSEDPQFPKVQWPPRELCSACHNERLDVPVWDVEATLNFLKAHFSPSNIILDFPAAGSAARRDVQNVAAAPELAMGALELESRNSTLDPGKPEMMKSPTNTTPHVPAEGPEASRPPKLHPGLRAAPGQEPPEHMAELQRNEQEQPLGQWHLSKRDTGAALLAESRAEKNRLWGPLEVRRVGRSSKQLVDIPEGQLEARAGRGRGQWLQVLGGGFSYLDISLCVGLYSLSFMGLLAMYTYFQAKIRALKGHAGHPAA

The assay concerns the target Sulfhydryl oxidase 1 (Homo sapiens) (UniProt O00391). Description: QSOX1 enzyme inhibitors, primary screen, biochemical, HyperBlu H2O2 luminescence, HTS (AID 1347420). Note: values above 100% were filed as inconclusive. To be noted: recombinant QSOX1, HyperBlu H2O2 luminescence; at 12.5 µM; stronger effect = higher value; active = any value above zero.
By inhibition is commonly meant the drop in the measured response relative to a control, in per cent. With `CC1(C)CCC=[N+]1[O-]`, the inhibition is 6.8% (active).
Take `NC1=NCC2c3ccccc3Cc3ccccc3N12` (configuration not stated): the inhibition was 2.9% (active).
For `N#CC(C#N)=C(N)/C(C#N)=C/c1ccc(O)cc1` the value was 85.4% (active); for `N[C@@H](CC(=O)O)C(=O)O`, 20.6% (active).
For `Cn1cc(C2=C(c3ccc(Cl)cc3Cl)C(=O)NC2=O)c2ccccc21` the value was 25.7% (active); for `COc1ccccc1N1CCN(CCCCNC(=O)c2ccc3ccccc3c2)CC1`, 36.1% (active).
For `N#C/C(=C\c1ccc(O)c(O)c1)C(=O)c1ccc(O)c(O)c1` the value was 81.2% (active); for `OCCN1CCN(CCCN2c3ccccc3Sc3ccc(C(F)(F)F)cc32)CC1`, 92.8% (active).
For `CCN1CCC[C@H]1CNC(=O)c1c(O)c(Cl)cc(Cl)c1OC`, the inhibition is 14.4% (active).
For the molecule `C[C@](Cc1ccc(O)c(O)c1)(NN)C(=O)O`, the inhibition is 44.1% (active).
The same measure for `O=C1Cc2cc(CCN3CCN(c4nsc5ccccc45)CC3)c(Cl)cc2N1`: -10.1% (inactive); for `COc1ccccc1N1CCN(CCCNc2c(C)c(=O)n(C)c(=O)n2C)CC1`: 16.8% (active); for `CCOC(=O)C(C)Oc1cccc2c(=O)n(CC(=O)Nc3ccc4c(c3)OCCO4)ccc12` (configuration not stated): 9.3% (active).
On to `CCN1/C(=C/C(C)=O)Sc2ccc(OC)cc21`, for which the inhibition was 58.1% (active).
For `CN(C)CCC(c1ccc(Cl)cc1)c1ccccn1` (configuration not stated) the value was 6.9% (active).
For `NC(N)=NC(N)=Nc1ccccc1` the value was 6% (active); for `CC(C)c1ccc2c(c1)c(SC(C)(C)C)c(CC(C)(C)C(=O)O)n2Cc1ccc(Cl)cc1`, 0.2% (active); for `CN(C)[C@@H]1C(=O)C(C(N)=O)=C(O)[C@@]2(O)C(=O)C3=C(O)c4c(O)ccc(Cl)c4[C@@H](O)[C@H]3C[C@@H]12`, 49.5% (active).
For `CN(C)C(=O)n1nnnc1Cc1ccc(-c2ccccc2)cc1` the value was 2.4% (active); for `CC(=O)Oc1ccccc1C(=O)O`, 12.4% (active); for `CC(CCc1ccccc1)NCC(O)c1ccc(O)c(C(N)=O)c1` (configuration not stated), 12.9% (active).
With `C[C@H]1O[C@@H](n2cc(F)c(=O)[nH]c2=O)[C@H](O)[C@@H]1O`, the inhibition is 20% (active).
The same measure for `CCOC(=O)N1CCN(/[N+]([O-])=N/Oc2ccc([N+](=O)[O-])cc2[N+](=O)[O-])CC1`: 73.3% (active).
The same measure for `CC1=C(C(=O)O)N2C(=O)[C@@H](NC(=O)C(N)C3=CCC=CC3)[C@H]2SC1` (some centres not stated): 20.2% (active); for `C1COC(NC(C2CC2)C2CC2)=N1`: -6.7% (inactive); for `O=C1NC(=O)/C(=C/c2ccc3nccnc3c2)S1`: 5.7% (active).
Take `CN1[C@@H](CC(=O)c2ccccc2)CCC[C@H]1C[C@H](O)c1ccccc1`: the inhibition is 15.5% (active).
